# ALR H2O2 inh – human ALR oxidase inhibition via reduced H2O2 | P55789 | purified ALR, DTT oxidation, H2O2 HRP-luminol luminescence | inhibition, % (concentration not given with the values) | hit rate 3.8% among 290,000;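 active means mean replicate inhibition above about 79%, with every replicate also reaching it, limit read from the data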
# IDE act – IDE (human) activation, cell-based. P14735. HEK cells, FAbeta-B cleavage, fluorescence polarization; 0% vehicle, 100% cell-free pure enzyme wells. activation, % at 5.96 µM. hit rate 0.073% among 340,000. AID 493087;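 active means activation above the mean of all tested compounds plus 3 SD, set per screening campaign, cut at about 17% in these data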
# Target sequence (P14735 whole entry, looked up): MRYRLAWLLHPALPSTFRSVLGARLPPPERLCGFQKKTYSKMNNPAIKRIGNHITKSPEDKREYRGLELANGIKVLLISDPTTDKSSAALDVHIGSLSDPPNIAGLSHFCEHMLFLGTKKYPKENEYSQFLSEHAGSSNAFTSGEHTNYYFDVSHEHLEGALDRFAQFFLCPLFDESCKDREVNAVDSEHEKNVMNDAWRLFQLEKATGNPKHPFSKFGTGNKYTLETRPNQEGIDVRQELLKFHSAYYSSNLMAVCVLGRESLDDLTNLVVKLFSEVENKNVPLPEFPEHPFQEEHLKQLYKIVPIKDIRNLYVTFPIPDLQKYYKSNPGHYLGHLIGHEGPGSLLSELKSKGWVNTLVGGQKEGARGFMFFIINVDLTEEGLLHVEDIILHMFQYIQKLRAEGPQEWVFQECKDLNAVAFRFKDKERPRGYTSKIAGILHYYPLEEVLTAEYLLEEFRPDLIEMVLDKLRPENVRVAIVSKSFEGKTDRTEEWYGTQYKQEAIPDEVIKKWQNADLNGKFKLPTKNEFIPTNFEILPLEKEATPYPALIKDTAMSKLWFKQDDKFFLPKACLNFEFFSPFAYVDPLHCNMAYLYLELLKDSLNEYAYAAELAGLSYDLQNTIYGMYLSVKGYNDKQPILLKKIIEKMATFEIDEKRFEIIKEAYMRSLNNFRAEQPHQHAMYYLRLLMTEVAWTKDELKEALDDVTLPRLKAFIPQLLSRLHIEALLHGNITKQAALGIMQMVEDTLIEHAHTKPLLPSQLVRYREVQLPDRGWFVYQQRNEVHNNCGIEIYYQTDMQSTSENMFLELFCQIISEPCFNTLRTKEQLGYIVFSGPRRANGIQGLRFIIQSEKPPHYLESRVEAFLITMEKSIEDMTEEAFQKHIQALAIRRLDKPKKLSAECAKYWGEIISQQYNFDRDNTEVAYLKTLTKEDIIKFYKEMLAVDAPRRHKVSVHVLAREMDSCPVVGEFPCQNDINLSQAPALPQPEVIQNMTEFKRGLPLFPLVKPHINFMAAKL
# PolyA inh – inhibitors of polyadenylation in S. cerevisiae | S. cerevisiae SKY197-pL101 polyadenylation reporter, beta-gal luminescence; efflux-impaired pdr1/pdr3 knockout yeast; score 100 = 6 SD above DMSO | activity score, % at 12 µM | hit rate 0.02% among 300,000;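 active means lowest replicate activity score at least 50, where 100 means six control SD above control mean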;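 further: yeast exposed to compound for 9 h at 30 °C; higher score means more reporter readthrough which indicates perturbed polyadenylation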
# PfM18AAP inh – blocks P. falciparum M18 aspartyl aminopeptidase; hit rate 1.2% among 290,000; inhibition, % at 7.35 µM; AID 1822; recombinant PfM18AAP, H-Glu-NHMec fluorogenic cleavage;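 active means inhibition above the campaign mean inhibition over all tested compounds plus 3 SD, cut at about 28% in these data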;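 further: 0% = plate median of test compound wells and 100% = 2 mM ZnCl2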
# IDE cell inh – cellular human IDE inhibition; P14735; HEK cells, FAbetaB cleavage, fluorescence polarization; inhibition, % at 5.59 µM; hit rate 0.41% among 320,000; AID 434962;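 active means percent inhibition above the average of all tested compounds plus 3 SD, set per screening campaign, cut at about 16% in these data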;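 further: IDE supplied by intact live HEK cells; FP after avidin binding of uncleaved biotin substrate so inhibition keeps polarization high; 0% = DMSO wells and 100% = 60 µM reference IDE inhibitor Ii1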
# CaV13 ICDI inh – Disruptors of the CACNA1D IQ motif to Ca2+-dependent inactivation inhibitor domain association, primary screening, Förster resonance energy transfer in intact living …. HEK cells, CFP/YFP FRET ICDI-IQ, plate reader, 10 min; percent FRET-ratio fall versus neutral wells. inhibition, % at 12.3 µM. hit rate 0.098% among 340,000. AID 743397;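 active means mean replicate inhibition of at least 30% and at least 1% of replicates passing that level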;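 further: 0% = median of the neutral control wells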
# * marks the source's active call; other numbers are inactive results; nt = no result given. Shown are actives, neighbours in structure and some others; about 4.1% of the full set was active somewhere.
SMILES,ALR H2O2 inh,IDE act,PolyA inh,PfM18AAP inh,IDE cell inh,CaV13 ICDI inh
O=[N+]([O-])c1cccc(S(=O)(=O)N/N=C\c2ccc3c(c2)OCO3)c1,27,6,0,-2,nt,nt
Nc1nc2cc(S(=O)(=O)NC3=NCCCCC3)ccc2s1,91*,1,12,3,2,0
CC(C)(C=O)C1=CC(=O)c2ccccc2C1=O,96*,-16,nt,-4,12,-16
COc1cc(C(=O)N/N=C/c2cccc(Oc3ccccc3)c2)ccc1O,85*,1,-3,1,nt,-3
Cc1ccn2cc(CSc3ccccc3N)nc2c1,29,7,-1,-7,0,-4
COC(=O)CSc1nnc(Cc2ccccc2)n1-c1ccc(C)cc1,-2,2,1,7,-1,-2
O=C(O)CSC1CC(=O)N(c2ccc(F)cc2)C1=O (centres undefined),nt,nt,nt,nt,nt,-5
CCN(CCNS(=O)(=O)c1ccc2[nH]c(=O)sc2c1)c1ccccc1,98*,-7,1,4,1,-7
Cc1cc(=O)[nH]c(SCC(=O)Nc2nc3c(s2)CCCC3)n1,99*,0,8,3,0,-17
Cc1ccc(C2NC(=S)N3C(c4ccc(C)cc4)NC(=S)N23)cc1 (centres undefined),nt,nt,nt,nt,nt,-18
COc1cccc(/C=N/c2oc(-c3ccccc3)cc2C#N)c1O,86*,2,-12,4,5,-4
CC1CC(=O)N(CC(=O)NCc2ccc(F)cc2)c2ccccc2S1(=O)=O (centres undefined),-2,3,2,-5,-12,-5
CC(C)(C)C(=O)C(Cl)C(=O)Nc1ccccc1 (centres undefined),3,4,20,-48,12,-7
CC1CC(C)CN(C(=O)CSCC(=O)Nc2nc(-c3cccs3)cs2)C1 (centres undefined),99*,-1,-3,-2,-2,-3
COc1ccc(-c2nc(N)n(C(=O)c3ccccc3)n2)cc1,nt,0,-25,-2,nt,-9
CC(=O)c1cccc(S(=O)(=O)NCCC(=O)NC2CCCCCC2)c1,nt,4,nt,nt,-2,-5
O=C(CN1CCN(c2ccc(O)cc2)CC1)NC(=O)NCc1ccco1,98*,2,10,14,0,-3
O=C(CSC1=NCCS1)Nc1nc2c(s1)CCCC2,99*,3,-5,-21,3,nt
C/C(=N/NS(=O)(=O)c1ccc(F)cc1)c1ccc(NC(=O)c2ccc(C)o2)cc1,11,2,-5,-14,0,0
N#C/C(=C\c1ccc(-c2ccc(C(=O)O)cc2)o1)C(=O)NCC1CCCO1 (centres undefined),-2,5,-3,-3,3,nt
COCc1cc(=O)[nH]c(=S)[nH]1,15,4,12,20,2,-15
O=C(O)c1cccc2c1-c1ccccc1/C2=N\Nc1ccccc1,99*,0,-13,8,-2,-20
CC(C)c1csc(CN2CCN(Cc3ccccc3)C(CCO)C2)n1 (centres undefined),2,2,-7,1,3,-6
CC(C)C(=O)NN(C(=O)C(C)C)c1nc2ccccc2s1,95*,-5,-5,3,5,-4
N#Cc1ccc(OCC(=O)n2cc(C(=O)c3cc(Cl)cc(Cl)c3O)cn2)cc1,25,nt,-16,9,-7,nt
SMILES,ALR H2O2 inh,IDE act,PolyA inh,PfM18AAP inh,IDE cell inh,CaV13 ICDI inh
Cc1ccccc1OCCC(=O)N1CCN(S(=O)(=O)c2ccc(Cl)cc2)CC1,-5,0,-6,nt,1,-6
CCCCN1C(=O)C(CC(=O)NCCN2CCOCC2)CC(C(=O)N2CCCCCC2)=C1C (centres undefined),nt,nt,nt,nt,nt,-15
CCSCc1nnc(SCC(=O)Nc2cccc(C(C)=O)c2)n1C,-1,5,1,-5,-5,7
O=P(COCCOCCOCP(=O)(c1ccccc1)c1ccccc1)(c1ccccc1)c1ccccc1,0,3,3,-2,3,2
COc1ccc2c(c1OC)C(=O)N1N=C(c3ccc(O)cc3)CC21 (centres undefined),99*,2,-13,-4,7,nt
CCN(CC)CCn1c2c(c(SCC(=O)Nc3ccc(C)c(F)c3)nc1=O)CCC2,-404,5,31,nt,4,-11
O=S(=O)(c1ccc(NC(=S)N2CCN(c3ccccc3F)CC2)cc1)N1CCOCC1,2,0,6,1,10,-3
CC(C)c1ccc(Nc2nc(Cl)nc(NCCO)n2)cc1,97*,2,-15,-4,1,-21
N#Cc1c(-c2ccccc2)nc(SCc2nc(N)nc(N3CCCCC3)n2)[nH]c1=O,97*,-4,-6,-14,-2,0
COC(=O)C1=C(C)Nc2ccc(C)cc2S1,98*,3,-5,-5,6,-2
Cc1ccn2c(CC(C)(C)C)c(-c3ccc(F)cc3)nc2c1,nt,nt,nt,nt,nt,-7
Cc1sc(N)nc1-c1ccc2c(c1)OCCO2,59,3,-6,0,-4,-6
c1ccc(NCCSc2nc3ccccc3s2)cc1,nt,3,nt,nt,nt,-9
CCc1nnc(NC(=O)CSc2nnc(Cc3cc(=O)[nH]c(=O)[nH]3)n2-c2cccc(OC)c2)s1,96*,-2,18,12,7,-6
O/N=C(\Cc1cscn1)c1ccc(O)cc1O,82*,0,9,-2,4,-9
COc1ccc(Cl)cc1NC(=O)CN1CCc2ccccc2C1,-4,6,-32,-6,1,0
CCc1noc(C)c1C(=O)Nc1ccc(C#N)cc1,-9,4,-9,nt,-9,-5
O=C(COC(=O)/C=C/c1cccc(Br)c1)NCCc1ccccc1,-18,2,-15,nt,11,-2
Cc1cc(S(=O)(=O)N2CCCCCC2)c(Cl)cc1Cl,-3,2,-18,10,1,-9
Cc1ccc(S(=O)(=O)Nc2cc(=O)[nH]c(SCc3ccccc3Cl)n2)cc1,96*,-10,-10,-4,3,-5
Fc1ccc(Nc2cncc(-c3ccsc3)c2)cc1Cl,nt,nt,nt,nt,nt,-4
COc1ccc(/C=N/Nc2nc3ccccc3[nH]2)c(OC)c1OC,98*,-9,2,3,2,4
CC(C)CCNC(=O)C1CCN(S(=O)(=O)c2ccc3c(c2)CCC(=O)N3)CC1,84*,1,-12,-1,0,8
COC(=O)Cc1ccc(NC(=S)NCCCN2CCOCC2)cc1,-19,0,-3,2,4,-7
CCOC(=O)/C(=N\Nc1ccccc1Cl)N1CC(C)OC(C)C1 (centres undefined),nt,2,-14,2,-1,-6
CN=c1scc(-c2ccccc2F)n1/N=C/c1ccc(O)c(O)c1O,nt,-6,8,31*,nt,-2

# High-throughput results as filed in PubChem BioAssay.
